# From PubChem BioAssay (NCATS)
# Inconclusive results are not listed. A number with no mark means an inactive call. The source made the active and inactive calls. Calls come from the whole dose curve; as a rule, active = well fitted inhibition curve with a large enough effect; inconclusive = small, poorly fitted or top-dose-only effect; inactive = flat fitted curve, though single readings scatter.
# Test system: Zika virus NS2B-NS3 protease
# Assay: Primary screen GU AMC qHTS for Zika virus inhibitors (AID 1347154);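 note: 0% = no-inhibitor control and -100% = no-enzyme control; nearly all actives have a fitted effect of over 70% in size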
# Settings: Zika NS2B-NS3 unlinked protease, AMC fluorogenic substrate; series mostly up to 54.1 µM; activity change, negative = inhibition: at the top concentration
# Method in brief: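 Unlinked Zika NS2B hydrophilic domain/NS3 protease domain noncovalent complex (25 nM final) in 10 mM Tris-HCl pH 8.0, 0.01% Tween 20, with AMC peptide substrate. Fluorescence (ex 340, em 450 nm) change over 15 min, room temperature; percent inhibition fitted to 4-parameter Hill equation.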
Structure (SMILES),"activity change, negative = inhibition",Potency
CC(C)C[C@H](NC(=O)CNC(=O)[C@H](Cc1ccc(O)cc1)NC(=O)[C@H](CO)NC(=O)[C@H](Cc1c[nH]c2ccccc12)NC(=O)[C@H](Cc1cnc[nH]1)NC(=O)[C@@H]1CCC(=O)N1)C(=O)N[C@@H](CCCN=C(N)N)C(=O)N1CCC[C@H]1C(=O)NCC(N)=O (stereo in doubt),-2.21%,
Cc1ccc2c(Cl)cc(Cl)c(O)c2n1,-2.51%,
CCOC(=O)C(=O)CCc1ccccc1,-4.8%,
COc1ccc(/C(C)=C/C(=O)O)c(OC)c1,1.49%,
Cc1ncc([N+](=O)[O-])n1C,-0.323%,
O=C(c1ccco1)N1CCNCC1,0.975%,
CCCc1ccc(OCC(=O)N2CCN(C(=O)COc3ccc(CCC)cc3OC)CC2)c(OC)c1,-4.08%,
Cc1nc([N+](=O)[O-])cn1-c1ccc([N+](=O)[O-])cc1,2.55%,
CC1(C)OC(=O)Nc2ccc(Br)cc21,0.346%,
COc1ccc([C@@H]2Sc3ccccc3NC(=O)[C@@H]2O)cc1,1.23%,
CCN(CC)CC(=O)Oc1ccc(NC(C)=O)cc1,2.57%,
O=C1Nc2ccccc2C1(c1ccc(O)cc1)c1ccc(O)cc1,-4.11%,
C=C(C)C(=O)OCC(O)CO (stereo not drawn),-0.659%,
CCCCOCCOC(=O)c1cccnc1,0.577%,
CN1CCN(N)CC1,-2.04%,
O=C(O)CCCC[C@@H]1SC[C@@H]2NC(=O)N[C@@H]21,-2.63%,
CO[C@@H]1[C@@H](O[C@@H]2O[C@H](C)[C@@H](O[C@H]3C[C@@](C)(O)[C@@H](O)[C@H](C)O3)[C@H](N(C)C)[C@H]2O)[C@@H](CC=O)C[C@@H](C)[C@@H](O[C@@H]2CC[C@H](N(C)C)[C@@H](C)O2)/C=C/C=C/C[C@@H](C)OC(=O)C[C@H]1OC(C)=O,1.22%,
CC(=O)O[C@@H]1CC2C3CCc4cc(OC(=O)c5ccccc5)ccc4C3CCC2(C)[C@H]1OC(C)=O (stereo partly drawn),-0.193%,
COC(=O)c1cc(Cl)c(NC(C)=O)cc1OC,-7.83%,

Structure (SMILES),"activity change, negative = inhibition",Potency
Cc1cccc(OCC(O)CNC(C)(C)C)c1C (stereo not drawn),-1.44%,
C[C@H]1C[C@H](O)c2ccsc2S1(=O)=O,-1.01%,
O=c1[nH]c(=O)n([C@H]2O[C@H](CO)[C@@H](O)[C@@H]2O)cc1/C=C\Br,-5.63%,
CCOC(=O)C(=O)c1csc(NC=O)n1,4.32%,
CC1(C)O[C@@H]2C[C@H]3[C@@H]4C[C@H](F)C5=CC(=O)C=C[C@]5(C)[C@@]4(F)[C@@H](O)C[C@]3(C)[C@]2(C(=O)CO)O1,1.39%,
CCN1CCN(C(=O)N[C@@H](C(=O)N[C@@H]2C(=O)N3[C@@H]2SC(C)(C)[C@H]3C(=O)O)c2ccccc2)C(=O)C1=O,-4.78%,
O=C1CC2(CCCC2)CC(=O)N1,3.43%,
CC[N+](CC)(CC)CCOC(=O)C(C1CCCC1)C1CCCC1,-1.55%,
O=C1c2ccccc2CCc2ccccc21,-1.93%,
C[C@H](CN1CCCC1)C(=O)c1ccc(C(F)(F)F)cc1,0.347%,
O=C(Oc1ccccc1)c1ccccc1O,1.07%,
CC(C)C(=O)OCc1cccc(OC(=O)[C@@H]2N3C(=O)[C@@H](NC(=O)Cc4ccccc4)[C@H]3SC2(C)C)c1,-7.78%,
CN1CCC(Nc2ncc3ncnc(Nc4ccc(F)c(Cl)c4)c3n2)CC1,,inactive
CN(C)CCOC1=Cc2ccccc2Sc2ccc(Cl)cc21,-5.08%,
CC(C)(C)c1ccc(O)c(O)c1,-10.2% [at 104 µM],
CCCCCC[C@@H](CCC)C(=O)O,-1.77%,
c1ccc2c(c1)CCc1ccccc1N2,-11.9%,
CC(C)(C)c1ccc(C(=O)CCCCl)cc1,3.41%,
COCCc1ccccn1,1.69%,
